{"source": "PubChem BioAssay AID588382", "about": "(National Center for Advancing Translational Sciences (NCATS), 2011)", "note": "Out of some 1,300 compounds screened, about 150 (12%) were called active. Not shown: some 30% with an inconclusive outcome. The full list was thinned out, with actives kept by preference. Values without a mark were called inactive. Calls come from the whole dose curve; as a rule, active = well fitted cell-killing curve with a large enough effect; inconclusive = small, poorly fitted or top-dose-only effect, or effect the other way; inactive = flat fitted curve, though single readings scatter. % is set by controls: 0 for no effect and ±100 for the full control effect; potency is the fitted concentration of half-maximal effect.", "data": [{"assay": "qHTS of small molecules that selectively kill Giardia lamblia: Hit Validation in HepG2 cytotox;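 note: compound exposure lasted overnight at 37 deg C; nearly all actives have a fitted effect of over 55% in size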;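 for activity change, negative = cytotoxicity: viability measured as cellular ATP by ATPLite luminescence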", "details": "cell viability; Potency: HepG2 cytotoxicity; series mostly up to 38.3 µM; activity change, negative = cytotoxicity: at the top concentration", "text": "Giardia lamblia is a human pathogen afflicting impoverished nations, and the most common cause of outbreaks of diarrhea in the United States. Giardia has been classified by the CDC as a category B bioterrorism organism. The favored anti giardiasis drugs in the US are metronidazole or tinidazole, compounds that have undesirable side effects. Moreover, increasing resistance to drug regimes and recurrence are a concern. It is thus clear that alternative drug treatments are needed.\nIn a collaboration between the University of Maryland, College Park and the NIH Chemical Genomics Center, a bioluminescence Giardia viability assay based on the trophozoites' ATP content was developed. This assay is suitable for high throughput screening, and miniaturized the assay for compound screening in 1536-well plates. The goal of the project is to screen the Molecular Libraries Small Molecule Repository (MLSMR) for compounds that selectively kill Giardia trophozoites. This counterscreen looks at the toxicity of the compounds against the human HepG2 cell line.\nNIH Chemical Genomics Center [NCGC]\nNIH Molecular Libraries Probe Centers Network [MLPCN]\nAssay Submitter (PI): Osnat Herzberg, University of Maryland, College Park, MD.\n4 uL of HepG2 cells ae dispensed into white 1536-well plates. They are incubated overnight at 37 deg C and then 23 nL of compounds are transferred to the wells with a pintool. Plates are incubated overnight at 37 deg C. 2 uL of ATPLite is added and the plates are incubated for 15 min at room temperature before they are read on the ViewLux for luminiescence.", "units": {"activity change, negative = cytotoxicity": "%"}, "values": [{"smiles": "CS(=O)(=O)N1CCN(c2ccc(NC(=O)c3ccc([N+](=O)[O-])o3)cc2)CC1", "Potency": "3.69 µM (active)"}, {"smiles": "O=C(COc1cccnc1[N+](=O)[O-])c1c[nH]c2ccccc12", "activity change, negative = cytotoxicity": 3.05}, {"smiles": "CCC(=O)N1CCN(c2ccc(NC(=O)c3ccc([N+](=O)[O-])o3)cc2Cl)CC1", "Potency": "3.69 µM (active)"}, {"smiles": "CCCCC12CN3CC(C)(CN(C1)C3c1ccc([N+](=O)[O-])o1)C2=O", "note": "(stereo not given)", "activity change, negative = cytotoxicity": -4.07}, {"smiles": "O=C(O)C1CCN(c2ccccc2[N+](=O)[O-])CC1", "activity change, negative = cytotoxicity": 11.1}, {"smiles": "CCn1cc(-c2cc(C(=O)O)c3ccccc3n2)cn1", "Potency": "2.07 µM (active)"}, {"smiles": "CCOC(=O)C1=C(C)NC(=O)NC1c1ccc([N+](=O)[O-])o1", "note": "(stereo not given)", "activity change, negative = cytotoxicity": 8.82}, {"smiles": "COc1ccc(C(=O)CC(SCC(NC(C)=O)C(=O)O)c2ccc(Cl)cc2)cc1OC", "note": "(stereo not given)", "activity change, negative = cytotoxicity": 21.9}, {"smiles": "C=CCn1c(C)cc(C(=O)COC(=O)c2n[nH]c(=O)c3ccccc23)c1C", "activity change, negative = cytotoxicity": 4.65}, {"smiles": "CCOC(=O)N1CCN(C(=O)c2ccc(Cl)c(NC(=O)c3cccs3)c2)CC1", "activity change, negative = cytotoxicity": 17.8}, {"smiles": "COc1ccc(C(=S)NC2CCCCC2)cc1", "activity change, negative = cytotoxicity": 8.79}, {"smiles": "c1ccc(-c2nc(-c3cnc4ccccc4n3)cs2)cc1", "activity change, negative = cytotoxicity": -21.7}, {"smiles": "O=[N+]([O-])c1ccc(CN2CCN(c3ccc(Cl)cc3)CC2)o1", "activity change, negative = cytotoxicity": 2.99}, {"smiles": "O=C(Nc1ccc2oc(-c3ccccc3F)nc2c1)c1ccc([N+](=O)[O-])o1", "activity change, negative = cytotoxicity": 16.3}, {"smiles": "O=c1/c(=C/c2ccc(O)c([N+](=O)[O-])c2)sc2nc3ccccc3n12", "activity change, negative = cytotoxicity": -5.62}, {"smiles": "c1csc(-c2ccc(N3CCOCC3)nn2)c1", "Potency": "6.56 µM (active)"}, {"smiles": "CC(C)(C)[C@H](N)C(=O)N[C@H]1CCC2C3CC=C4C[C@@H](O)CC[C@]4(C)C3CC[C@@]21C", "note": "(stereo not given in full)", "Potency": "2.33 µM (active)"}, {"smiles": "CC(=NN1CC(=O)NC1=O)c1ccc([N+](=O)[O-])o1", "activity change, negative = cytotoxicity": -8.95}, {"smiles": "Cc1ccc(S(=O)(=O)N2CC(C(=O)O)=CC[C@H]2c2ccc(Cl)cc2)cc1", "activity change, negative = cytotoxicity": 12.5}, {"smiles": "CCN(CC)CCCNc1nc2ccccc2c2[nH]c3ccc(OC)cc3c12", "Potency": "2.61 µM (active)"}, {"smiles": "NCCCn1c(C(=O)c2cc(Cl)c(N)c(Cl)c2)c2ccccc2[n+]1[O-]", "activity change, negative = cytotoxicity": -8.28}, {"smiles": "COc1cc(N=Nc2c(C)n(C)n(-c3ccccc3)c2=O)ccc1N", "activity change, negative = cytotoxicity": 0.604}, {"smiles": "CN=c1c([N+](=O)[O-])nn(-c2ccc3c(c2)OCCO3)n1O", "activity change, negative = cytotoxicity": 19.2}, {"smiles": "Cc1ccc(-c2nnc(NC(=O)c3ccc([N+](=O)[O-])o3)o2)c(C)c1", "activity change, negative = cytotoxicity": -10.4}, {"smiles": "COc1cc(/C=C/c2ccc3cccc(OC)c3n2)c(O)c([N+](=O)[O-])c1", "activity change, negative = cytotoxicity": -0.206}, {"smiles": "CN(Cc1ccccc1)C(=O)c1ccc([N+](=O)[O-])o1", "activity change, negative = cytotoxicity": 8.4}, {"smiles": "Cc1ccc(S(=O)(=O)N2[C@@H](c3ccccc3)C(C(=O)O)=CC[C@H]2c2ccc3c(c2)OCO3)cc1", "activity change, negative = cytotoxicity": 7.58}, {"smiles": "COc1ccc(-n2nc([N+](=O)[O-])c(=NCCc3cccc(C)c3)n2O)cc1", "activity change, negative = cytotoxicity": 5.18}, {"smiles": "CN(C)c1cc(NC(=O)CNC(C)(C)CC(C)(C)C)c2ccccc2n1", "activity change, negative = cytotoxicity": -3.21}, {"smiles": "COC(=O)c1sc(NC(=O)COc2cccnc2[N+](=O)[O-])c(C(=O)OC)c1C", "activity change, negative = cytotoxicity": 0.168}, {"smiles": "O=[n+]1c2c(n([O-])c3cc(Cl)ccc31)CCCC2", "activity change, negative = cytotoxicity": 5.34}, {"smiles": "COc1ccccc1Nc1cc(C)nc2c(C)ccc([N+](=O)[O-])c12", "activity change, negative = cytotoxicity": 4.71}, {"smiles": "COc1ccc(/C=N/Nc2cc(C)nc3c(C)cccc23)cc1", "Potency": "13.1 µM (active)"}, {"smiles": "COc1ccccc1CNC(=O)CSc1ccsc1[N+](=O)[O-]", "activity change, negative = cytotoxicity": 10.1}, {"smiles": "COc1ccccc1-c1nnc(C2CCN(S(=O)(=O)c3cccc([N+](=O)[O-])c3)CC2)o1", "activity change, negative = cytotoxicity": -11.8}, {"smiles": "CC1CCN(c2ccc(-c3ccc(NC(=O)C(F)(F)F)cc3)nn2)CC1", "Potency": "4.14 µM (active)"}, {"smiles": "O=C(/C=C/c1cccc([N+](=O)[O-])c1)c1ccco1", "activity change, negative = cytotoxicity": 17.7}, {"smiles": "Cc1ccc(C(C(=O)NCc2ccco2)N(C(=O)CNC(=O)c2cccs2)c2c(C)cccc2C)cc1", "note": "(stereo not given)", "activity change, negative = cytotoxicity": 2.07}, {"smiles": "Cc1cc(C)cc(N=c2c([N+](=O)[O-])nn(-c3cccc(Cl)c3)n2O)c1", "activity change, negative = cytotoxicity": 17.1}, {"smiles": "Cc1ccc(S(=O)(=O)N2[C@@H](c3ccc(F)cc3)C(C(=O)O)=CC[C@H]2c2cccs2)cc1", "activity change, negative = cytotoxicity": 16.8}, {"smiles": "CCOc1ccc2nc(NC(=O)c3c([N+](=O)[O-])cnn3CC)sc2c1", "activity change, negative = cytotoxicity": 2.03}, {"smiles": "Cc1ccc(-c2csc(NC(=O)c3ccc([N+](=O)[O-])o3)n2)cc1", "Potency": "11.7 µM (active)"}, {"smiles": "COc1cccc(CSc2nc3ccncc3[nH]2)c1", "Potency": "4.65 µM (active)"}, {"smiles": "CCN(CC)S(=O)(=O)c1cccc(N=Nc2c(O)c3ccccc3oc2=O)c1", "activity change, negative = cytotoxicity": 3.89}, {"smiles": "CS(=O)(=O)N1CCN(c2ccccc2NC(=O)c2ccc([N+](=O)[O-])o2)CC1", "activity change, negative = cytotoxicity": -6.16}, {"smiles": "Cc1ccc(S(=O)(=O)N2[C@@H](c3ccccc3)C(C(=O)O)=CC[C@H]2c2cccc(Cl)c2)cc1", "activity change, negative = cytotoxicity": 6.16}, {"smiles": "Cc1ccccc1NC(NC(=O)OCCn1c([N+](=O)[O-])cnc1C)C(Cl)(Cl)Cl", "note": "(stereo not given)", "activity change, negative = cytotoxicity": 15.1}, {"smiles": "CCOC(=O)c1c(C)[nH]c(C)c1S(=O)(=O)N1CCN(c2ccc([N+](=O)[O-])cc2)CC1", "activity change, negative = cytotoxicity": 10.8}, {"smiles": "CCC(C(=O)OC)n1c(-c2ccccc2)nc2ccccc2c1=O", "note": "(stereo not given)", "activity change, negative = cytotoxicity": 6.81}, {"smiles": "Cc1cc(Nc2ccccc2)c2c([N+](=O)[O-])cc(C)c(C)c2n1", "activity change, negative = cytotoxicity": 9.04}]}]}
